Values without a mark were called inactive. Calls of active or inactive are those of the source. The call rests on the fitted dose curve.
On the % scale 0 is the no-effect control and ±100 the full control effect.

The nature of this assay: qHTS assay to identify small molecule agonists of the sonic hedgehog signaling (Shh) pathway (AID 1259368).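 Further: NIH/3T3-derived 3T3Gli1-Luc cells carrying a stable Gli1-driven firefly luciferase reporter; nearly all actives have a fitted effect of over 15% in size.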 The settings on record: NIH/3T3 Gli1-Luc reporter, luciferase, 24 h, hits give high values; series mostly up to 92.4 µM. The procedure, abridged: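 Luminescence was read after 30 min at room temperature with luciferase reagent. Before that, 3T3Gli1-Luc cells (NIH/3T3 clone, stable Gli1-Luc reporter; 2,000/well) were exposed to compounds for 24 hr at 37C, 5% CO2, compounds being added 4 hr post-plating.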
(In qHTS, concentration-response curves come from the screen itself.)
On to `N#CC(Br)(Br)C(N)=O`, for which the compound was called inactive.

`C=CCC1(C(C)CC)C(=O)NC(=O)NC1=O` (stereo not given): the result was inactive.

`CCCC(C)C1(CC)C(=O)N=C(S)NC1=O` (stereo not given): the call was inactive.

With `CCOC(=O)NC(C)(C)Cc1ccc(Cl)cc1`, the compound was classed as inactive.

As to `C[C@@H](N)[C@@H](O)c1ccccc1`, the outcome was inactive.

In the case of `O=[N+]([O-])c1cccc(CCl)c1`, the call was inactive.

With `CNC(=O)O/N=C(/CSC)C(C)(C)C`, the compound was classed as inactive.

As for `CC(C)(N)Cc1ccc(Cl)cc1`, the call was inactive.

On to `CCOP(=O)(CN(CCO)CCO)OCC`, for which the compound was classed as inactive.

For the compound `CCCCS(=O)(=O)Cl`, the outcome was inactive.

For the compound `CC(C)C(C)(N)C#N` (stereo not given), the outcome was inactive.

As to `NNCc1ccccc1`, the compound was called inactive.

As to `CCOC(=O)CC(SP(=S)(OC)OC)C(=O)OCC` (stereo not given), the compound was classed as inactive.

As for `Brc1c(Br)c(Br)c(Br)c(Br)c1Br`, the activity change was -2.81% [at 8.39 µM].

As for `ClCC1CO1` (stereo not given), the compound was called inactive.

For `COC(=O)[C@@H](N)CCCN/C(N)=N/[N+](=O)[O-]`, the outcome was inactive.

`CC(Cl)(Cl)Cl`: the outcome was inactive.

`N#CN=C1SCCN1Cc1ccc(Cl)nc1`: the compound was called inactive.

In the case of `CCN[C@H](C)Cc1cccc(C(F)(F)F)c1`, the compound was called inactive.

Regarding `CCN[C@@H](C)Cc1cccc(C(F)(F)F)c1`, the outcome was inactive.

Regarding `CCCN1CCC[C@@H]2Cc3nc(N)ncc3C[C@H]21`, the compound was called inactive.

For the compound `CCOC(=O)C(SP(=S)(OC)OC)c1ccccc1` (stereo not given), the result was inactive.

Regarding `CCCCOC(C)=O`, the outcome was inactive.

Regarding `Cc1cccc2sc3nncn3c12`, the call was inactive.

Take `NCC1(CC(=O)O)CCCCC1`: the compound was called inactive.

As for `CCN1CCCC1CNC(=O)C(O)(c1ccccc1)c1ccccc1` (stereo not given), the result was inactive.

Turning to `COc1cc(CC(C)N)cc(OC)c1OC` (stereo not given), the outcome was inactive.

As for `CN1COCN(Cc2cnc(Cl)s2)/C1=N\[N+](=O)[O-]`, the call was inactive.

On to `CS(=O)(=O)c1ccc(C(=O)C2C(=O)CCCC2=O)c(Cl)c1COCC(F)(F)F`, for which the compound was classed as inactive.

As for `O=C(Cl)c1ccccc1`, the compound was classed as inactive.

With `C#CCOC(=O)/C=C(C)/C=C/CC(C)CCCC(C)C` (stereo not given), the compound was classed as inactive.

`O=C(O)C(Br)(Br)Br`: the compound was classed as inactive.

`Cc1ccc(-c2nc3ccc(C)cn3c2CC(=O)N(C)C)cc1`: the compound was classed as inactive.

Turning to `CNC(=O)Oc1ccccc1C(C)C`, the outcome was inactive.

Regarding `CCCCCCC(=O)CCCCCC/C=C/C[C@@H](O)[C@H](O)[C@@](N)(CO)C(=O)O`, the activity change is -0.137% [at 18.9 µM].
